Compound activity: PubChem, National Center for Advancing Translational Sciences (NCATS)
JMJD2A Tudor = inhibitors of human JMJD2A Tudor domain. AlphaScreen JMJD2A-Tudor / H3K4me3 peptide binding. Potency, µM (highest dose often 114 µM), for the others: at the top dose activity change, negative = inhibition, hits mostly inhibitors. 390,000 compounds, 4.4% hits; further: potency means the concentration at half of the fitted maximal effect; on the % scale 0 is the no-effect control and ±100 the full control effect; nearly all actives have a fitted effect of over 50% in size
G9a inh = inhibitors of human histone lysine methyltransferase G9a; 350,000 compounds, 8.8% hits; Q96KQ7; G9a H3K9 monomethylation, AlphaScreen, 2 h; Potency, µM (doses to about 102 µM), for the others: at the highest dose activity, negative = inhibition, hits mostly inhibitors; further: potency means the concentration at half of the fitted maximal effect; on the % scale 0 is the no-effect control and ±100 the full control effect; nearly all actives have a fitted effect of over 75% in size
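Enzyme 20 nM + cpd, 15 min RT; add b-H3K9 pep 500 nM / SAM 20 uM; 2 h RT; anti-H3K9me1 Ab 0.5 ug/mL + SA donor / anti-rabbit acceptor beads 20 ug/mL each, 10 min; AlphaScreen read.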
CtBP-E1A inh = inhibitors of CtBP/E1A interaction; AlphaScreen GST-E1A/His-CtBP binding, 1536-well; stronger effect = lower value; activity change, % (no concentration beside the values); 340,000 compounds, 0.49% hits; in the data active means activity change below about -65%; inconclusive means mostly about -30% to -63%; further: on the % scale 0 is the no-effect control and ±100 the full control effect
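Steps: dispense buffer (Tris pH 8.0, NaCl 300 mM, TCEP 1 mM, BSA, Tween 20); add 5X protein mix (GST-E1A, His-CtBP, 125 nM each); pin 23 nL compound; 2 h at 37 °C, dark; add 5X beads (50 ug/mL); 1 h; read.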
HP1b chromo inh = blocks HP1-beta chromodomain binding to methylated histone tails. P83916. AlphaScreen HP1-beta / biotin-H3K9me3 peptide binding. Potency, µM (doses to about 114 µM), inactives show at the top dose activity change, negative = inhibition, hits mostly inhibitors. 390,000 compounds, 0.56% hits; further: potency means the concentration at half of the fitted maximal effect; nearly all actives have a fitted effect of over 70% in size
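Compound inhibition of the preformed complex between 50 nM HP1-beta and 50 nM biotinylated H3K9me3 peptide was read by AlphaScreen. Buffer was PBS pH 7.4 with 0.01% Tween-20. Incubations ran 30 min at room temperature, with 10 ug/mL donor/acceptor beads.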
BAZ2B inh = blocks human BAZ2B | Potency, µM (series often up to 114 µM), for the others: at the highest dose activity change, negative = inhibition, actives largely listed as inhibitors | Q9UIF8 | AlphaScreen BAZ2B-H3K14Ac peptide displacement | 360,000 compounds, 4.4% hits; further: potency means the concentration at half of the fitted maximal effect; on the % scale 0 is the no-effect control and ±100 the full control effect; nearly all actives have a fitted effect of over 60% in size
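BAZ2B 50 nM plus b-H3(5-23)K14Ac 50 nM, PBS pH 7.4/0.01% Tween-20, 30 min RT; compound added (max 110 uM), 30 min RT; streptavidin donor/Ni-chelate acceptor beads 10 ug/mL final, 20 min dark; AlphaScreen read.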
Six1-Eya2 blk = Six1/Eya2 interaction inhibition | 360,000 compounds, 0.56% hits | activity change, % (test concentration not listed) | Q15475+O00167 | AID 651725 | AlphaScreen GST-Six1/His-Eya2 binding, biochemical; stronger effect = lower value; in the data active means activity change below about -65%; inconclusive means mostly about -30% to -63%; further: on the % scale 0 is the no-effect control and ±100 the full control effect
Target sequence (O00167 whole entry, looked up): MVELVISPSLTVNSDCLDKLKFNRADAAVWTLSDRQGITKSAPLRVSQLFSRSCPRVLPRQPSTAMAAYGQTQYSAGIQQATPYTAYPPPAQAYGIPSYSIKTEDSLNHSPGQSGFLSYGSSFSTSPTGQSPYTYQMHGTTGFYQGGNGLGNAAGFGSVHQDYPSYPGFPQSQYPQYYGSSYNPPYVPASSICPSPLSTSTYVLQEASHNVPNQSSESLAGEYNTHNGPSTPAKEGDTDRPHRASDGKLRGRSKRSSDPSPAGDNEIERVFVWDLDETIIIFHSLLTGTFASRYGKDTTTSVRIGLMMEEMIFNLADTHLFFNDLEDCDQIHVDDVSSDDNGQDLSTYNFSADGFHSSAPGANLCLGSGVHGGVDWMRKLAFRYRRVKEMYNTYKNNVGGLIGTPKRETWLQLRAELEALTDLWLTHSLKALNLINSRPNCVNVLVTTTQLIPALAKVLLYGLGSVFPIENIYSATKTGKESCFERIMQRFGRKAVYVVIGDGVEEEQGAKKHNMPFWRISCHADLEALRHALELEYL
Target sequence (Q15475 whole entry, looked up): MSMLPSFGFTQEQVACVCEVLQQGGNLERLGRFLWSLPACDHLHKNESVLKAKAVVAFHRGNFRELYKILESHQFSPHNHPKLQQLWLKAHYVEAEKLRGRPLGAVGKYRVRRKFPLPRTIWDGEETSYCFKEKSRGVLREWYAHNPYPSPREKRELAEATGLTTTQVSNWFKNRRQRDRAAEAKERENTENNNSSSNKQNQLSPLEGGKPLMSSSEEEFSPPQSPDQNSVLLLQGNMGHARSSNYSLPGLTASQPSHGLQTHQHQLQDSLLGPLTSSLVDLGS
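AlphaScreen with GST-Six1 and His-Eya2 (5X mix: 250 nM and 500 nM), glutathione donor and nickel acceptor beads; buffer 50 mM Tris pH 8.0, 300 mM NaCl, 1 mM TCEP; 1 h at 37 C in the dark.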
Numbers without * were called inactive; u = inconclusive; x = no result shown; ! = not active in a repeat; [ ] = another dose, or the depositor's remark. Most compounds without a hit are left out; they make up all but 10% or so of the library. Unless noted, the call rests on the fitted dose curve; in most records, active means well fitted inhibition curve with a large enough effect; inconclusive means small, poorly fitted or top-dose-only effect; inactive means no such curve, though single readings can be large or run the other way.

SMILES	JMJD2A Tudor	G9a inh	CtBP-E1A inh	HP1b chromo inh	BAZ2B inh	Six1-Eya2 blk
Cc1ccccc1NC(=O)Cn1nnc(C(=O)NCCc2ccccc2)c1N	-22%	13%[59 µM]	x	54%	x	x
O=C(Nc1ccc2c(c1)OCCO2)c1cnc2n(c1=O)CCS2	1%	50µM*	-2	36%	2%	-2
CCC(C)[C@H](NC(=O)NCCCOC(C)C)C(=O)OC (stereo partly drawn)	-5%	17%	4	49%	-11%	4
COC(=O)c1c(SC)nc2ccccc2c1OCc1ccc(C)cc1	128%	95%[59 µM]	x	118%	198%	x
Fc1cccc(NC(=S)N2CCn3cccc3C2c2cccnc2)c1 (stereo not drawn)	-32%	50µM*	-16	-5%	u	-1
Cc1ccc(-c2ccc(/C=N/NC(=O)Cc3nnc(N)s3)o2)cc1Cl	-14%	17%[12.7 µM]	-7	36%	-18%	4
c1ccc2c(c1)NCC1CCCN21 (stereo not drawn)	50µM*	2.2µM*	-28	u	45µM*	-27
Nc1nc(=S)c2ncn(C3OC(CO)C(O)C3O)c2[nH]1 (stereo not drawn)	7.9µM*	2µM*	u	u	45µM*	u
COc1ccc(CNc2ncc(-c3ccccc3)n2C)c(OC)c1OC	20µM*	7.1µM*	x	u	50µM*	0
COc1ccc(-c2nc3sc(CCNC(=O)c4cccc(C(F)(F)F)c4)c(C)n3n2)cc1	-14%	-3%[59 µM]	x	32%	-2%	x
N#Cc1c(Nc2cccc(F)c2)sc(C(=O)c2ccc(Cl)cc2)c1N	-15%	11µM*	x	5%	u	x
Cc1[nH]c(=S)sc1Cc1ccc(F)cc1	40µM*	2µM*	17	-7%	-34%	1
CCOC(=O)Cc1ccc(NC(=O)Nc2cc3c(cc2N2CCCCC2)n(C)c(=O)n3C)cc1	-30%	-5%[59 µM]	x	10%	2%	x
Cc1ccccc1NC(=O)CN1C(=O)CCn2nc(-c3cccn3C)cc21	-21%	-33%[59 µM]	x	3%[57 µM]	-34%	x
CC(C)(C)N1C(=O)Cc2c1nc(N)c1c(N)nc(N3CCCCC3CO)c(C#N)c21 (stereo not drawn)	50µM*	7.9µM*	-26	u	40µM*	-14
Oc1ccc(N=Nc2ccc3c(c2)OCCO3)c2cccnc12	20µM*	-47%	-84*	u	u	-77*
COc1ccc(-n2nc(C(=O)N3CCN(c4cccc(C)c4C)CC3)c3c4ccccc4n(C)c3c2=O)cc1Cl	-15%	-5%[59 µM]	x	21%	x	x
Cc1ccc(/C=C2\SC(=S)N(CCCC(=O)Nc3ccccn3)C2=O)cc1	u	71µM*	-6	-11%	u	-5
CNS(=O)(=O)c1cn(CC(=O)N2CCN(c3ccc(Cl)cc3)CC2)cc1S(=O)(=O)NC	-10%	12%[59 µM]	x	48%	12%	x
COc1cc(OC)cc(C(=O)Nc2cccc3cccnc23)c1	26%	x	-5	51%	-5%	7
Cc1ccc2c(c1)/C(=N/N1C(=O)c3ccccc3C1=O)C(=O)N2	-4%	-12%[59 µM]	4	13%	0%	-1
COc1cccc(CN2CCN(Cc3cc4ccccc4[nH]3)CC2CCO)c1 (stereo not drawn)	-25%	-34%	x	9%	u	-1
CCOc1ccc(CNCc2c(C(=O)O)n(Cc3ccccc3C)c3cc(OC)ccc23)cc1OC	-10%	-24%[59 µM]	x	25%	-16%	x
Cc1cc(C)n(-c2nc(C)c(C)c(=O)n2CC(=O)Nc2ccc(Cl)c(Cl)c2)n1	-16%	4.5µM*	x	29%	-8%	x
O=C(CN1CCc2ccccc2C1)Nc1cccc(S(=O)(=O)N2CCCC2)c1	u	4µM*	5	u	x	-2
SMILES	JMJD2A Tudor	G9a inh	CtBP-E1A inh	HP1b chromo inh	BAZ2B inh	Six1-Eya2 blk
Cc1cccc(OCC(=O)Nc2ccc(Cl)c(-c3nc4ncccc4o3)c2)c1C	4%	5%[59 µM]	x	40%	5%	x
Cn1cc(S(=O)(=O)c2ccc(Cl)cc2)c(=O)c2cc(F)c(N3CCCCCC3)cc21	-21%	-1%[59 µM]	x	35%	0%	x
C=CCn1c(-c2c(C)nc3cc(C)ccn23)n[nH]c1=S	10µM*	10µM*	25	26%	-4%	9
COc1cccc(OC)c1OCCCCN1CCCC1	7.9µM*	u	3	u	u	10
CCSc1nn(CC(=O)Nc2cccc(CC)c2)c(N)c1S(=O)(=O)c1ccccc1	-28%	-29%[59 µM]	x	11%	u	x
CCOC(=O)c1cc(-c2ccc(OC(F)F)cc2)nc2nc(SC)[nH]c(=O)c12	-17%	45µM*	6	33%	-2%	-3
CCC(C)NC(=O)Cn1c(=O)n(CC2CCC(C(=O)NC)CC2)c(=O)c2sccc21 (stereo not drawn)	-4%	3%[59 µM]	x	38%	-1%	x
CC(=O)c1ccc(NC(=O)/C=C/c2ccc(C)o2)cc1	50µM*	11µM*	x	u	u	x
Cc1c(NC(=O)c2ccc(Cl)cc2)cc(C(C)C)c(O)c1S(=O)(=O)c1ccccc1	-4%	-2%[59 µM]	x	23%	-11%	x
Cc1ccc(NS(=O)(=O)c2ccc(-c3cnc(C4CC4)o3)cc2)cc1N(C)C	u	u	x	-5%	u	x
Cc1ccc(S(=O)(=O)N(C)Cc2nc(-c3ccccc3)oc2C)cc1	-5%	u	x	-32%	u	x
CN1CCN(CCCCOc2ccc(F)cc2)CC1	14%[57.1 µM]	-31%	4	43%	-2%	0
COc1ccc(CCCc2nnc(SCC(=O)Nc3ccc(OC)cc3)o2)cc1	28µM*!	u	2	-5%	3%	-11
Cc1ccccc1N1CCN(S(=O)(=O)c2nnc(NC(=O)c3ccc(C(C)C)cc3)s2)CC1	-34%	u	x	-31%	-29%	x
Cc1cc(C)nc(NS(=O)(=O)c2ccc(Br)s2)c1	-21%	50µM*	-2	30%	-2%	6
COc1cccc(-c2nc(SCc3cc(=O)c4cc(Cl)ccc4[nH]3)n[nH]2)c1	-11%	7%[59 µM]	x	31%[57 µM]	4%	x
NC(=S)N/N=C1\c2ccccc2-c2c(C(=O)O)cccc21	-12%	28µM*	x	-1%	-10%	-6
CCOc1nc(C#N)nc(N(c2ccccc2)c2ccccc2)n1	-24%[57.1 µM]	x	x	16%[57 µM]	x	x
COc1cc(C(=O)Nc2sc3c(c2C#N)CCCC3)c(Br)c(OC)c1OC	-24%	-2%[59 µM]	x	-1%	-3%	x
CC(=O)NNC(=O)c1sc(=S)n2c1[nH]c(=O)c1sccc12	79µM*	13µM*	u	u	-23%	-65*
